# Source: PubChem BioAssay (NCI)
# This is part of a sample that, as a whole, favours compounds with a hit. Of some 83,000 tested, about 20% had one in any assay.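 Values shown are percent growth following 48 h exposure of cells in 96-well plates to a single concentration of compound; below 10 was considered active.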 Values without a mark were called inactive. Activity calls are given as the source filed them.
# Legend:
# Assay in all cases: NCI-60 one-dose screen, 48 h (100 = growth as untreated, 0 = no growth, -100 = all killed)
# SK-MEL-2 melanoma = conditions: 10 µM
# SN12C renal = conditions: 10 µM
# UO-31 renal = conditions: 10 µM
# TK-10 renal = conditions: 10 µM unless noted
# ACHN renal = conditions: 10 µM
# CAKI-1 renal = conditions: 10 µM
# A498 renal = conditions: 10 µM
# CCRF-CEM leukemia = conditions: 10 µM
# MOLT-4 leukemia = conditions: 10 µM
# EKVX NSCLC = conditions: 10 µM
Structure (SMILES),growth (SK-MEL-2 melanoma),growth (SN12C renal),growth (UO-31 renal),growth (TK-10 renal),growth (ACHN renal),growth (CAKI-1 renal),growth (A498 renal),growth (CCRF-CEM leukemia),growth (MOLT-4 leukemia),growth (EKVX NSCLC)
Cc1ccc(S(=O)(=O)O)c(C)c1,112%,103%,73.6%,101%,103%,96.3%,94.1%,100%,98.6%,–
O=[N+]([O-])c1ccc(-c2noc(-c3cccs3)n2)cc1,106%,83.5%,–,101%,60.2%,77.8%,88.6%,93.6%,81.5%,–
O=[N+]([O-])c1cccc2nsnc12,106%,104%,–,–,105%,114%,102%,95.9%,101%,–
COc1cc([C@@H]2c3cc4c(cc3[C@H](O)[C@H]3COC(=O)[C@H]23)OCO4)cc(OC)c1OC,–,32.9%,48.2%,51.4%,34.6%,26.9%,-10.2% (active),6.58% (active),-6.06% (active),38.8%
CC(=O)c1ccc(C)c(N)c1,–,96%,81.4%,98.5%,101%,92.9%,95.4%,94.3%,103%,91.8%
CN(C)/N=C/c1ccccc1O,90.3%,97.7%,92.3%,–,97.6%,96.1%,94.5%,100%,95.9%,–
CC1NC(=O)NC1CCCCCC(=O)O (stereo unspecified),103%,105%,–,100%,101%,–,–,2.23% (active),118%,–
CCC(C#N)(CC)c1ccccc1,105%,98%,–,108%,103%,113%,111%,102%,107%,–
COC(=O)c1ccc(C(C)C)cc1,116%,99.1%,97.4%,–,101%,96.8%,129%,83.9%,101%,–
C=CC[N+](C)(C)C,111%,101%,97%,92.7%,100%,–,106%,–,94%,–
COC(=O)/C=C\C(=O)OC,–,102%,81.1%,109%,113%,112%,104%,110%,87.8%,122%
O=[N+]([O-])c1ccc(Cl)c(S(=O)(=O)O)c1,–,103%,89.3%,136%,101%,106%,113%,81.3%,89.7%,111%
O=C(O)c1ccc(S(=O)(=O)O)cc1,–,95.2%,64.4%,116%,99.5%,79%,122%,106%,118%,104%
COC(=O)c1cccc(Br)c1,–,104%,101%,106%,108%,102%,86.3%,98.2%,111%,87.1%
Cc1ccc(C(=O)N/N=C/c2ccc3c(c2)OCO3)cc1,–,96%,78.2%,98%,94.3%,93.3%,96.6%,84.8%,91.2%,101%
OC1OC(COC(c2ccccc2)(c2ccccc2)c2ccccc2)C(O)C(O)C1O (stereo unspecified),91.5%,74%,76.7%,–,96.9%,96.5%,93.7%,–,87.6%,–
COc1ccc(C2OC(N)=C(O)C2=O)cc1OC (stereo unspecified),117%,96.1%,–,104%,96.9%,92.7%,109%,98.2%,109%,–
O=c1[nH]nc(SC2CCCCC2)c(=O)[nH]1,–,102%,77.9%,95.3%,113%,95%,93.7%,106%,89%,99.5%
Cc1c(O)cccc1O,93.5%,88%,111%,104%,107%,61%,–,100%,90%,–
CCN(CC)CCNc1ccc(CO)c2sc3ccccc3c(=O)c12,–,37.5%,25.5%,46.4%,20.4%,43.2%,-17.9% (active),37%,8.97% (active),65.6%
O=C1C=CC(=O)N1c1ccc(I)cc1Cl,114%,101%,94%,–,104%,–,99.1%,85.9%,128%,–
CCCC[P+](c1ccccc1)(c1ccccc1)c1ccccc1,75.7%,60.1%,86.9%,74.8%,84.9%,–,75.5%,–,59.1%,–
OC1CCCc2ccccc21 (stereo unspecified),–,99%,60.6%,86.4%,97.9%,121%,120%,94.8%,105%,100%
CCOc1ccc2[nH]c(=S)sc2c1,–,102%,88%,103%,111%,100%,94%,98.3%,86.7%,96.2%
CNC(=S)NC(C)(C)C,122%,102%,–,96.8%,108%,92.6%,112%,88.6%,106%,–

Structure (SMILES),growth (SK-MEL-2 melanoma),growth (SN12C renal),growth (UO-31 renal),growth (TK-10 renal),growth (ACHN renal),growth (CAKI-1 renal),growth (A498 renal),growth (CCRF-CEM leukemia),growth (MOLT-4 leukemia),growth (EKVX NSCLC)
O=C(O)CNC(=O)c1ccccc1,–,–,–,–,–,–,–,–,–,93.4%
N#Cc1c(N)sc(=S)c2c1CCCC2,–,105%,91.6%,116%,103%,98.5%,113%,101%,95.4%,107%
CCC/C=C(\C)C(C)(C#N)C(=O)OCC (stereo unspecified),105%,–,100%,108%,106%,92.3%,98.9%,90.4%,104%,–
O=C(N/N=C/c1ccccc1O)Nc1nn[nH]n1,110%,100%,90.2%,–,92.8%,94.8%,94.9%,98.8%,109%,–
CCCCCCCCOC(=O)c1ccccn1,103%,96.4%,–,102%,103%,111%,104%,–,116%,–
CCOC(=O)C(C#N)Cc1ccccc1 (stereo unspecified),–,103%,94.5%,106%,110%,98.7%,114%,102%,123%,114%
O=C(O)C(Cc1ccccc1)C(=O)O,–,103%,91.6%,105%,111%,102%,89.1%,97.9%,116%,106%
O=C1Cc2ccccc2C(=O)O1,103%,101%,–,110%,111%,99.9%,123%,85.8%,85.4%,–
O=c1cc(-c2ccccc2)[nH]c2c1CCCC2,–,44.6%,50.8%,34.5%,40.5%,24.5%,19.2%,32.6%,41.1%,43.3%
C[C@@H](c1ccccc1)[C@@H](C(=O)O)c1ccccc1,99.5%,98.1%,91.2%,–,96.4%,99.1%,96.7%,98.9%,102%,–
COc1ccc(C(=O)C(Br)C(Br)C(=O)O)cc1 (stereo unspecified),94%,98.6%,102%,–,101%,112%,101%,–,105%,–
Nc1ccccc1SC(CC(=O)c1ccccc1)c1c(Cl)cccc1Cl (stereo unspecified),91.6%,62.9%,58.1%,–,69.4%,76.9%,79.1%,–,17.2%,–
O=c1cc(-c2ccccc2)nc2cc(-c3ccco3)[nH]n12,102%,96%,74.6%,124%,91%,–,82.1%,78.7%,87%,–
O=C(Cc1ccccc1)Cc1ccccc1,90.1%,104%,98%,–,98.1%,97.9%,101%,98.3%,96.7%,–
CCOC(=O)c1coc(C(=O)OCC)c1C(=O)OCC,126%,112%,96.5%,118%,–,102%,92.2%,112%,98.6%,–
COc1ccc(C(C)C=O)cc1 (stereo unspecified),–,104%,93.7%,92.1%,103%,104%,121%,–,93%,126%
COc1cc2c(cc1OC)[C@H](C(=O)O)[C@@H](c1ccc(OC(C)C)c(OC)c1)N(C)C2=O,–,90.4%,97.6%,96.2%,96.2%,80%,137%,96.6%,94.3%,92.7%
O=C(NCO)c1ccccc1,–,105%,78.9%,144%,97.4%,98.5%,106%,–,95.4%,108%
NC(=S)CN1CCOCC1,–,103%,88%,99.3%,103%,95.6%,89.9%,-25.8% (active),32.3%,112%
CC1(c2ccccc2)NC(=O)NC1=O (stereo unspecified),–,96.9%,82.5%,98.8%,107%,104%,123%,102%,101%,120%
NC(=O)N/N=C\c1ccco1,–,98.4%,94.7%,100%,111%,108%,117%,102%,101%,119%
Cc1nc2c(ccc3ccccc32)s1,–,107%,96.9%,119%,111%,103%,115%,85.7%,103%,110%
COc1cccc(Sc2ccc([N+](=O)[O-])c3no[n+]([O-])c23)c1,–,74.4%,-21.5% (active),60.3%,9.88% (active),64.8%,98%,-19.5% (active),0.692% (active),91.9%
O=C1Cc2cc(O)ccc2O1,–,102%,83.7%,115%,105%,103%,–,94%,91.2%,104%
O=c1c2ccccc2c(Br)c(Br)c2ccccc12,–,96.8%,-35.2% (active),23.6%,53.7%,56.5%,113%,30.7%,53.6%,105%
